In the antibiotic and cytotoxicity screens of Wong et al. (2023):
In all, about 39,000 compounds went through this assay and about 3,300 (8.5%) were called active. For the sample, actives were picked, then their nearest neighbours and some compounds at random.

The compounds below were run on HepG2 (assay: cytotoxicity call (relative viability < 0.9)). Conditions: 10 µM.

SMILES | cytotoxicity call
C[C@H]1CCCCO[C@H](CN(C)Cc2ccc3c(c2)OCO3)[C@@H](C)CN([C@@H](C)CO)C(=O)c2cc(NC(=O)Nc3ccccc3)ccc2O1 | inactive
O=c1cc(-c2cccc(O)c2)oc2ccc(O)cc12 | inactive
C[C@@H]1CCCCO[C@H](CN(C)Cc2ccc(C(=O)O)cc2)[C@@H](C)CN([C@@H](C)CO)C(=O)c2cc(NC(=O)NC3CCCCC3)ccc2O1 | inactive
C[C@@H]1CN([C@@H](C)CO)C(=O)c2cc(NS(=O)(=O)c3ccccc3)ccc2O[C@@H](C)CCCCO[C@@H]1CN(C)S(=O)(=O)c1ccc(Cl)cc1 | inactive
CC(C)(C)N1C[C@H](C(=O)O)CC1=O | inactive
COc1ccc(NC(=O)Nc2ccc3c(c2)[C@H]2C[C@H](CC(=O)N4CCN(C)CC4)O[C@@H](CO)[C@H]2O3)cc1 | inactive
C[C@H](CO)N1C[C@H](C)[C@H](CN(C)Cc2ccc(C(=O)Nc3ccccc3N)cc2)Oc2ccc(NS(=O)(=O)c3ccc(Cl)cc3)cc2C1=O | inactive
COc1ccc(NC(=O)Nc2ccc3c(c2)C(=O)N([C@H](C)CO)C[C@H](C)[C@@H](CN(C)Cc2ccccc2)OCCCC[C@@H](C)O3)cc1 | inactive
C[C@@H]1CN([C@H](C)CO)C(=O)c2cc(NC(=O)C3CC3)ccc2O[C@@H]1CN(C)S(=O)(=O)c1ccc(Cl)cc1 | inactive
C[C@@H]1CN([C@@H](C)CO)C(=O)c2cc(/C=C/c3ccccc3)cnc2O[C@H]1CN(C)C(=O)CN1CCOCC1 | inactive
COc1cccc(S(=O)(=O)N2[C@@H]3CC[C@@H](C3)[C@H]2c2nc3cccc(OCc4ccc(F)cc4)c3[nH]2)c1 | active
CC(C)(CO)c1cc2cc(NC(=O)C3(c4ccc5c(c4)OC(F)(F)O5)CC3)c(F)cc2n1C[C@@H](O)CO | inactive
CCS(=O)(=O)N1C[C@]2(C1)CN([C@@H](CO)c1[nH]c3cc(ccc3c12)OC)S(=O)(=O)c1cccc(c1)OC | inactive
C[C@@H]1CN([C@@H](C)CO)C(=O)c2cc(NC(=O)Nc3ccc(C(F)(F)F)cc3)ccc2O[C@@H](C)CCCCO[C@@H]1CN(C)S(=O)(=O)c1cn(C)cn1 | inactive
C[C@@H]1CN([C@@H](C)CO)C(=O)c2cc(NS(=O)(=O)c3ccc(F)cc3)ccc2O[C@@H](C)CCCCO[C@@H]1CN(C)CC1CCCCC1 | inactive
C[C@H]1CN([C@@H](C)CO)C(=O)Cc2cc(NC(=O)Nc3ccc(C(F)(F)F)cc3)ccc2O[C@@H]1CN(C)S(=O)(=O)c1ccc(Cl)cc1 | active
CN1C(=O)c2cc(NC(=O)Cc3cccs3)ccc2OC[C@@H]2O[C@@H](CC(=O)NCCc3ccncc3)CC[C@@H]21 | inactive
C[C@@H]1CN([C@@H](C)CO)C(=O)Cc2cc(NC(=O)c3ccncc3)ccc2O[C@H]1CN(C)S(C)(=O)=O | inactive
C[C@@H]1CN([C@H](C)CO)C(=O)Cc2cc(NC(=O)Nc3ccc(F)cc3)ccc2O[C@H]1CN(C)C(=O)Nc1ccc(C(F)(F)F)cc1 | inactive
C[C@@H]1CCCCO[C@H](CN(C)Cc2ccc3c(c2)OCO3)[C@@H](C)CN([C@@H](C)CO)C(=O)c2cc(NC(=O)Nc3ccc(F)cc3)ccc2O1 | active
C[C@@H]1CN([C@@H](C)CO)C(=O)c2cc(NS(=O)(=O)c3ccccc3)ccc2O[C@H]1CN(C)Cc1ccc(Oc2ccccc2)cc1 | inactive

SMILES | cytotoxicity call
COc1ccccc1NC(=O)N(C)C[C@H]1Oc2ncc(C#CCN(C)C)cc2C(=O)N([C@H](C)CO)C[C@H]1C | inactive
Cc1ccc(S(=O)(=O)Nc2ccc3c(c2)C(=O)N([C@@H](C)CO)C[C@@H](C)[C@@H](CN(C)CC2CCCCC2)OCCCC[C@H](C)O3)cc1 | inactive
CC(C)[C@H]1C(=O)N[C@@H](CCCNC(=N)N)C(=O)NCC(=O)N[C@@H](CC(=O)O)C(=O)N[C@H](Cc2ccccc2)C(=O)N1C | active
COc1ccc(S(=O)(=O)N(C)C[C@@H]2Oc3ccc(NS(=O)(=O)c4cccs4)cc3C(=O)N([C@H](C)CO)C[C@H]2C)cc1 | inactive
C[C@H]1CN([C@@H](C)CO)C(=O)c2cccc(NS(=O)(=O)c3ccc(F)cc3)c2O[C@@H]1CN(C)Cc1ccc(Cl)c(Cl)c1 | inactive
COc1ccc(S(=O)(=O)Nc2ccc3c(c2)CC(=O)N([C@@H](C)CO)C[C@@H](C)[C@H](CN(C)Cc2ccc(-c4ccccc4)cc2)O3)cc1 | active
CC(/C=C/C(=O)NO)=C\c1ccccc1OCc1cn(CC[C@@H]2OC(=O)[C@H](Cc3ccccc3)N3CC4=C[C@@H](C5CC5)n5c(=O)n(C)c(=O)n5[C@H]4[C@H]23)nn1 | inactive
O=C1CN(S(=O)(=O)Cc2ccccc2)C[C@@H]2[C@@H](c3ccc(C#Cc4cccc(F)c4)cc3)[C@@H](CO)N12 | active
CC(=O)NCCCC[C@@H]1NC(=O)[C@@H]2C[C@H](C(=O)NCCCC[N+](C)(C)C)[C@H](c3cccc(OCCO)c3)N2C1=O | active
C[C@H](CO)N1C[C@H](C)[C@H](CN(C)C(=O)Nc2cccc3ccccc23)Oc2ncc(-c3ccc(F)cc3)cc2C1=O | inactive
C[C@@H]1CCCCO[C@@H](CN(C)C(=O)c2ccncc2)[C@@H](C)CN([C@H](C)CO)C(=O)c2cc(NC(=O)C3CCCCC3)ccc2O1 | inactive
C[C@H](CO)N1C[C@H](C)[C@@H](CN(C)Cc2ccc(-c3ccccc3)cc2)Oc2c(NS(=O)(=O)c3ccc(F)cc3)cccc2C1=O | active
C[C@@H]1CCCCO[C@@H](CN(C)Cc2ccc3c(c2)OCO3)[C@H](C)CN([C@H](C)CO)C(=O)c2cc(NS(=O)(=O)c3cccs3)ccc2O1 | inactive
C[C@H]1CN([C@@H](C)CO)C(=O)c2cccc(NC(=O)c3ccc(-c4nccs4)cc3)c2O[C@H]1CN(C)C(=O)Nc1ccc(F)cc1 | inactive
COc1ccc(S(=O)(=O)Nc2ccc3c(c2)C(=O)N([C@H](C)CO)C[C@H](C)[C@@H](CN(C)C(=O)Nc2cccc4ccccc24)OCCCC[C@H](C)O3)cc1 | active
NCCn1cccn1 | inactive
C[C@H]1[C@H]([Si](C)(C)F)[C@@H](CCn2cc([C@H](O)c3ccccc3)nn2)O[C@]12C(=O)N(c1ccccc1)c1ccccc12 | inactive
C[C@@H]1CCCCO[C@@H](CN(C)S(=O)(=O)c2cccs2)[C@@H](C)CN([C@@H](C)CO)C(=O)c2cc(NC(=O)Cc3ccccc3)ccc2O1 | inactive
CC(C)NC(=O)N(C)C[C@H]1Oc2ccc(NS(=O)(=O)c3ccccc3)cc2C(=O)N([C@@H](C)CO)C[C@@H]1C | inactive
C[C@@H]1CN([C@@H](C)CO)C(=O)Cc2cc(NC(=O)Cc3cn(C)c4ccccc34)ccc2O[C@H]1CN(C)Cc1ccc(C(F)(F)F)cc1 | active
